An excerpt weighted towards active compounds, which were near 2.3% of everything screened.
Calb FLC: affects C. albicans growth with fluconazole. AID 1979. C. albicans CaCi-2 (fluconazole-resistant clinical isolate) + fluconazole, Alamar Blue growth, 48 h. growth inhibition, % (concentration not given with the values). hit rate 0.57% among 300,000;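 active = growth inhibition above about 58% in most replicates, limit read from the data, passing the limit was not always enough; inconclusive = exactly half the replicates above a set limit; inactive = most replicates below a set limit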;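 note: all wells also contain fluconazole at 8 µg/ml as a sub-toxic cotreatment; 0% = median of DMSO wells and 100% = median of geldanamycin control wells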
Rpn11 block: Rpn11 (human) deubiquitinase inhibition; O00487; human 26S proteasome, Ub4-pepOG fluorescence polarization; 20S core pre-blocked with epoxomicin; inhibition, % at 20 µM; hit rate 0.59% among 360,000;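 active = inhibition at 20 µM, scaled to each plate's controls, above about 33%, limit read from the data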
IDE cell activ: boosts human insulin-degrading enzyme activity in HEK cells | P14735 | FAbeta-B cleavage, fluorescence polarization; 0% vehicle, 100% cell-free pure enzyme wells | activation, % at 5.96 µM | hit rate 0.073% among 340,000 | AID 493087;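 active = activation above the mean of all tested compounds plus 3 SD, set per screening campaign, cut at about 17% in these data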
Rin1 Abl inh: inhibitors of human Rin1-Abl protein interaction; inhibition, % at 7.35 µM; AID 588664; hit rate 0.4% among 360,000; TR-FRET Rin1/Abl binding, biochemical; P00519+Q13671; in the data active = inhibition above about 5%, passing the limit was not always enough
TPT1 inhibitor: blocks Candida albicans tRNA 2'-phosphotransferase | inhibition, % at 5 µM | hit rate 0.81% among 300,000 | AID 1962 | recombinant caTPT1, FP RNA substrate dephosphorylation;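 active = inhibition above the mean of all tested compounds plus 3 SD, set per screening campaign, cut at about 24% in these data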;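 note: plate controls were DMSO alone for no effect and ferristatin control at 100 nM for full effect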
IDE inh: inhibits human insulin-degrading enzyme in HEK cells. P14735. FAbetaB cleavage, fluorescence polarization. inhibition, % at 5.59 µM. hit rate 0.41% among 320,000. AID 434962;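 active = percent inhibition above the average of all tested compounds plus 3 SD, set per screening campaign, cut at about 16% in these data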;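 note: IDE supplied by intact live HEK cells; FP after avidin binding of uncleaved biotin substrate so inhibition keeps polarization high; 0% = DMSO wells and 100% = 60 µM reference IDE inhibitor Ii1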
Rin1 Abl conf: confirmation of inhibitors of human Rin1-Abl interaction; shares compounds with Rin1 Abl inh; TR-FRET Rin1-Abl binding, purified proteins; inhibition, % at 7.35 µM; hit rate 49% among 1,300; AID 602124
GFP quencher: counter-screen for Rin1-Abl inhibitors: GFP fluorescence quenchers. shares compounds with Rin1 Abl inh. inhibitors/quenchers counterscreen. inhibition, % at 6.75 µM. hit rate 8.5% among 1,300;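 note: ABL1-eGFP fusion protein alone without its partner RIN1-SBP; 0% = protein with vehicle and 100% = wells lacking protein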
GFP quench DR: GFP fluorescence interference dose response; AID 602182; 230 tested, under 10 active; IC50, µM; GFP fluorescence interference/quenching counterscreen; shares compounds with Rin1 Abl inh; call rule not given here;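 note: ABL1-eGFP fusion protein alone without its RIN1 binding partner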
Starred values were filed as active, the others as inactive; u = inconclusive; x = no result given. Cut-off read from the data, not from the text of the source, unless noted: active = inhibition above about 6.5%; inactive = the rest.

SMILES | Calb FLC | Rpn11 block | IDE cell activ | Rin1 Abl inh | TPT1 inhibitor | IDE inh | Rin1 Abl conf | GFP quencher | others
Cc1cnc(C(=O)OCC(=O)N2CC(C)CC(C)C2)cn1 (stereo not drawn) | x | -0.2 | 3.5 | 1.2 | x | -3.7 | x | x
COc1ccc(S(=O)(=O)N(C)C[C@H]2Oc3ccc(NC(=O)CCC(F)(F)F)cc3C(=O)N([C@H](C)CO)C[C@@H]2C)cc1 | x | -3.2 | 0.9 | 16.5* | x | 2.4 | 15.3* | -1.1
C[C@@H]1CN([C@@H](C)CO)C(=O)CCCn2cc(nn2)CO[C@H]1CN(C)S(=O)(=O)c1ccc2ccccc2c1 | x | -6.1 | x | 1.4 | x | x | x | x
COc1ccc(NC(=O)N(C)C[C@H]2Oc3ccc(NC(=O)Cc4ccccc4)cc3C(=O)N([C@H](C)CO)C[C@@H]2C)cc1 | x | 5.6 | 1.1 | 1.8 | x | 5.4 | x | x
NS(=O)(=O)c1ccc(NC(=O)COC(=O)/C(=C/c2cccs2)c2cccs2)cc1 | 5.2 | 9.7 | -10.0 | -4.3 | 2.4 | -0.6 | x | x
COCCC1CCCCN1C(=O)c1ccc(OC2CCN(C(C)=O)CC2)c(OC)c1 (stereo not drawn) | 4.7 | 5.5 | 0.6 | 12.9* | 2.9 | -1.8 | -0.7 | -0.3
CCOC(=O)CCCCCC(=O)Nc1ccc2c(c1)C(=O)N([C@H](C)CO)C[C@H](C)[C@@H](CN(C)C(=O)Nc1ccc(OC)cc1)O2 | x | -7.7 | -2.9 | 15.7* | x | 6.9 | 12.8* | 0.1
Cc1nc2ccccc2n1S(=O)(=O)c1cc(C(=O)O)ccc1Cl | -4.2 | 0.8 | 1.4 | 8.3* | -2.4 | -1.2 | -3.1 | 0.3
O=S(=O)(Oc1ccc(C(=S)N2CCOCC2)cc1)c1ccc(Cl)cc1 | -10.4 | -4.1 | 3.8 | 1.0 | -1.1 | -1.5 | x | x
O=C(NC1CCCC1)c1cc(S(=O)(=O)N2CCCC2)ccc1Cl | 15.9 | 0.5 | 3.3 | 7.6* | 0.6 | 1.1 | -0.8 | -0.1
Cc1ccc(C(=O)O/N=C(\N)c2cccnc2)cc1[N+](=O)[O-] | -0.9 | -1.4 | -1.7 | 6.9* | 0.3 | 8.1 | -1.4 | -1.8
CCCS(=O)(=O)NC(=O)C1(C)CCN(C(=O)c2c(-c3ccccc3)noc2C)C1 (stereo not drawn) | x | -2.5 | x | -0.8 | x | x | x | x
NC(=O)C1(Nc2ccccc2)CCCC1 | x | -2.7 | 3.0 | 0.9 | x | x | x | x
COc1ccc(NC(=O)c2cc(C3CCCCN3C(=O)C3CCCCC3)on2)c(C)c1 (stereo not drawn) | x | -11.8 | x | 3.6 | x | x | x | x
Cc1ccc2nc(-c3ccccn3)cc(C(=O)NCCc3ccc(F)cc3)c2c1 | -1.2 | -9.4 | 2.9 | 1.1 | -2.0 | 1.5 | x | x
FC(F)(F)c1ccc(C2NCCc3sccc32)cc1 (stereo not drawn) | -31.6 | -1.0 | -6.1 | -1.0 | -6.0 | 1.1 | x | x
COc1ccccc1CNc1nc(-c2cc(C)n(C)c2C)cs1 | x | 8.6 | 2.6 | 3.3 | x | x | x | x
O=C(Cn1ccc(NC(=O)OCc2ccccc2)nc1=O)NCCCN1CCCC1=O | x | -8.5 | 2.4 | 11.7* | x | -0.5 | 6.6* | -0.1
Cc1ccnc(NC(=O)c2cccc(NC(=O)CC3SC(N4CCCCC4)=NC3=O)c2)c1 (stereo not drawn) | x | 2.7 | 2.9 | -0.9 | x | 5.6 | x | x
S=C(NCCN1CCCCC1)Nc1ccccc1 | -18.3 | -2.9 | 5.3 | 9.0* | -1.5 | -1.2 | -0.2 | -2.3
CC(C)(C)c1ccc(-c2n[nH]c(=S)n2CCCN2CCOCC2)cc1 | -37.3 | 0.7 | -0.9 | 8.7* | 1.8 | 2.6 | 7.6* | 0.0
CN(CC(=O)Nc1cc(S(=O)(=O)N2CCOCC2)ccc1Cl)C1CCS(=O)(=O)C1 (stereo not drawn) | 0.4 | -2.7 | 1.6 | 9.4* | 3.9 | -0.4 | 0.6 | -0.8
O=C1Nc2cccnc2N(C(=O)CCl)c2ccccc21 | 0.7 | 3.9 | -1.0 | 42.5* | 0.8 | -6.4 | -1.2 | -0.3
CCc1ccc2c(c1)C(c1cccs1)=NNC(c1cccnc1)=N2 | 15.1 | 0.3 | 0.6 | -3.3 | 0.4 | 2.2 | x | x
Cc1ccc(C)c2[nH]c(=O)c(C(c3nnnn3Cc3ccco3)N3CCc4ccccc4C3)cc12 (stereo not drawn) | 2.6 | -10.3 | -6.5 | 6.2* | 17.8 | 1.5 | 0.1 | 1.5
CCOc1cc(/C=N/NC(=O)c2ccc(CN3CCOCC3)cc2)ccc1OC | 24.2 | 3.4 | 6.2 | -1.7 | -6.3 | 2.6 | x | x

Assay outcomes as filed in PubChem.
